This note sets out measurements from PubChem BioAssay (NCI).

Some test systems named below: HCT-15 colon; HT29 colon; SNB-75 CNS; SNB-19 CNS; U251 CNS; PC-3 prostate; SK-MEL-5 melanoma; UACC-62 melanoma; LOX IMVI melanoma; SK-MEL-28 melanoma; SK-MEL-2 melanoma; SN12C renal; UO-31 renal; ACHN renal; CAKI-1 renal; A498 renal; CCRF-CEM leukemia; MOLT-4 leukemia; TK-10 renal; EKVX NSCLC.
Common to all, as to experiment: NCI-60 one-dose screen, 48 h (100 = growth as untreated, 0 = no growth, -100 = all killed)
Holding throughout (details): 10 µM

The panel holds about 83,000 compounds, 20% with a hit somewhere; the sample as a whole holds those more often.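 Each cell line was grown in a 96-well plate and treated with one concentration of compound for 48 hours. Values below 10 were considered active.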 Unmarked numbers belong to inactive results. Active and inactive are the calls of the source.

Turning to `C#CCn1c(-c2cccc(OCCCCl)c2)nc2c1c(=O)n(C)c(=O)n2C`, the growth is 86.9% with HCT-15 colon; 102% in the experiment with HT29 colon; 89% with SNB-75 CNS; 97% in the experiment on SNB-19 CNS; 90.7% in the experiment with U251 CNS; 26% with PC-3 prostate. Further, the growth was 61.4% in the experiment with SK-MEL-5 melanoma; 46.2% with UACC-62 melanoma; 93.8% in the experiment on LOX IMVI melanoma; 95.7% with SK-MEL-28 melanoma; 81% in the experiment on SK-MEL-2 melanoma; 84.5% in the experiment on SN12C renal. The growth in the experiment with UO-31 renal is 50.5%; in the experiment on ACHN renal it was 76.6%; with CAKI-1 renal it was 69.2%; with A498 renal, 83.6%; with CCRF-CEM leukemia, 13%; with MOLT-4 leukemia it was 2.33% (active).

Regarding `COc1ccc(-c2[nH]ncc2-c2cc(OC)c(OC)c(OC)c2)cc1`, the growth is 10.3% in the experiment on HCT-15 colon; -16.6% (active) in the experiment with HT29 colon; 49.1% with SNB-75 CNS; 44.5% with SNB-19 CNS; 6.25% (active) in the experiment with U251 CNS; 11.8% in the experiment on PC-3 prostate. Moreover, the growth in the experiment with UACC-62 melanoma is 35.2%; with LOX IMVI melanoma it was 27.8%; with SK-MEL-28 melanoma it was 37.2%; in the experiment on SK-MEL-2 melanoma, -2.39% (active); with SN12C renal it was 20.8%; with UO-31 renal, 11.6%. For the same compound, the growth was 44.7% in the experiment on TK-10 renal; 14.8% in the experiment with ACHN renal; 6.08% (active) in the experiment with CAKI-1 renal; -19.9% (active) in the experiment on A498 renal; 2.66% (active) in the experiment with CCRF-CEM leukemia.

Consider `COc1cc(-c2nc3ccccc3[nH]2)ccc1OCc1nnc(-c2ccc(Br)cc2)o1`, for which the growth is 45.3% with HCT-15 colon; 70.7% in the experiment on HT29 colon; 104% in the experiment with SNB-75 CNS; 104% with SNB-19 CNS; 83.9% in the experiment on U251 CNS; 96.2% with PC-3 prostate. The growth with SK-MEL-5 melanoma was 75%; with UACC-62 melanoma, 92.7%; with LOX IMVI melanoma it was 92.6%; with SK-MEL-28 melanoma, 93.2%; in the experiment with SK-MEL-2 melanoma, 105%; with SN12C renal, 85.8%. For the same compound, the growth is 79.5% in the experiment on UO-31 renal; 98.6% with ACHN renal; 95.5% with CAKI-1 renal; 79.6% in the experiment with A498 renal; 67.9% in the experiment on CCRF-CEM leukemia; 63.8% with MOLT-4 leukemia.

Regarding `O=C(O)CN1C(=O)C=CC1=O`, the growth in the experiment on HCT-15 colon is 100%; in the experiment with HT29 colon, 104%; in the experiment on SNB-75 CNS it was 103%; with SNB-19 CNS, 106%; in the experiment with U251 CNS, 102%; with PC-3 prostate, 99.8%. Moreover, the growth was 103% in the experiment on UACC-62 melanoma; 102% in the experiment on LOX IMVI melanoma; 123% in the experiment with SK-MEL-28 melanoma; 98.2% in the experiment with SK-MEL-2 melanoma; 106% with SN12C renal; 91.6% with UO-31 renal. Further, the growth in the experiment on TK-10 renal was 96.7%; in the experiment with ACHN renal, 104%; in the experiment on CAKI-1 renal, 102%; in the experiment with A498 renal it was 91.6%; with CCRF-CEM leukemia it was 107%; with MOLT-4 leukemia, 85.2%.

Take `COc1cc(-c2nc(-c3nnc(-c4cccnc4)o3)c3ccccn23)cc(OC)c1OC`: the growth with HCT-15 colon was 111%; in the experiment on HT29 colon, 97.4%; with SNB-75 CNS it was 96.7%; in the experiment on SNB-19 CNS it was 102%; with U251 CNS, 95%; in the experiment on PC-3 prostate, 101%. Besides, the growth with UACC-62 melanoma is 106%; in the experiment with LOX IMVI melanoma it was 97.3%; in the experiment on SK-MEL-28 melanoma, 121%; in the experiment on SK-MEL-2 melanoma, 111%; in the experiment on EKVX NSCLC, 106%; in the experiment on SN12C renal it was 99.6%. The growth in the experiment on UO-31 renal was 74.9%; in the experiment with TK-10 renal it was 109%; in the experiment with ACHN renal it was 99%; in the experiment with CAKI-1 renal it was 104%; in the experiment with A498 renal, 83%; in the experiment with MOLT-4 leukemia it was 93.7%.

Consider `N#Cc1c2c([nH]c(=O)c1C(N)=O)CCCCC2`, for which the growth was 105% in the experiment with HCT-15 colon; 105% in the experiment with HT29 colon; 104% in the experiment with SNB-75 CNS; 99% in the experiment with SNB-19 CNS; 98.3% in the experiment on U251 CNS; 103% with PC-3 prostate. The growth in the experiment with UACC-62 melanoma was 88.3%; with LOX IMVI melanoma, 101%; in the experiment with SK-MEL-28 melanoma, 106%; in the experiment on SK-MEL-2 melanoma it was 98.7%; with EKVX NSCLC, 104%; in the experiment on UO-31 renal, 85.2%. Moreover, the growth with ACHN renal was 104%; with CAKI-1 renal, 99.3%; in the experiment on A498 renal, 89.8%; in the experiment on CCRF-CEM leukemia, 95%; in the experiment with MOLT-4 leukemia, 117%.

`Oc1cc(O)c(Br)cc1Br`: the growth in the experiment on HCT-15 colon was 101%; in the experiment with HT29 colon, 98.1%; in the experiment on SNB-75 CNS, 95.7%; with SNB-19 CNS it was 102%; with U251 CNS, 99.7%; in the experiment with PC-3 prostate, 87.9%. For the same compound, the growth with UACC-62 melanoma is 101%; in the experiment on LOX IMVI melanoma, 94%; in the experiment with SK-MEL-28 melanoma, 111%; in the experiment with SK-MEL-2 melanoma, 96.6%; in the experiment with SN12C renal it was 101%; in the experiment with UO-31 renal, 85.2%. Moreover, the growth in the experiment on TK-10 renal was 94.3%; in the experiment with ACHN renal, 103%; in the experiment with CAKI-1 renal it was 95.9%; in the experiment on A498 renal, 96.7%; in the experiment with CCRF-CEM leukemia, 95.4%; with MOLT-4 leukemia, 93.1%.

Take `COc1cc(/C=C2\C(=O)Nc3cc(C)c(O)cc32)cc(OC)c1OC`: the growth was 33.7% in the experiment on HCT-15 colon; 22.4% in the experiment on HT29 colon; 55.1% in the experiment with SNB-75 CNS; 71.6% with SNB-19 CNS; 44.5% in the experiment on U251 CNS; 33.5% in the experiment with PC-3 prostate. The growth in the experiment with UACC-62 melanoma was 57.9%; in the experiment with LOX IMVI melanoma, 45.7%; in the experiment with SK-MEL-28 melanoma it was 73.2%; in the experiment on SK-MEL-2 melanoma, 79.3%; in the experiment with EKVX NSCLC, 48.5%; in the experiment on SN12C renal, 71.3%. Also, the growth in the experiment with UO-31 renal is 43%; in the experiment with TK-10 renal, 85%; in the experiment on ACHN renal, 68.4%; in the experiment on CAKI-1 renal, 15.7%; with A498 renal, 98.2%; with CCRF-CEM leukemia, 16.3%. The growth in the experiment on MOLT-4 leukemia was 53%.

`O=NN(CCCl)C(=O)Nc1ccc(NC(=O)N(CCCl)N=O)cc1`: the growth with HCT-15 colon was 94.5%; in the experiment on HT29 colon, 115%; in the experiment with SNB-75 CNS it was 64%; with SNB-19 CNS it was 68.6%; in the experiment with U251 CNS it was 55.7%; in the experiment on PC-3 prostate, 86.5%. Moreover, the growth was 63.9% in the experiment on UACC-62 melanoma; 58.5% in the experiment on LOX IMVI melanoma; 98.8% in the experiment on SK-MEL-28 melanoma; 129% with SK-MEL-2 melanoma; 90.7% in the experiment with SN12C renal; 96.6% with UO-31 renal. In addition, the growth with TK-10 renal was 114%; in the experiment with ACHN renal, 96.4%; in the experiment on CAKI-1 renal, 100%; in the experiment with A498 renal, 67.1%; with CCRF-CEM leukemia, 102%; in the experiment on MOLT-4 leukemia, 97.2%.
